Experimental data taken from the supplement of paper PMC11732987, “Enantioselective OTUD7B fragment discovery through chemoproteomics screening and high-throughput optimisation” (Communications Chemistry, 2025).
Values without a mark were called inactive.

What was measured:
Assay in all cases: log2 ratio of Biotin-Ahx-Ub-VS probe labelling (fragment/DMSO); higher = less target engagement (more negative = stronger competition), active = hit call of the paper (q ≤ 0.05, log2 ratio ≤ -1)
Conditions in all cases: compound concentration: 200 uM; treatment time: 3 h
[1] = target: T1, OTUD6B (UniProt Q8N6M0)
T1 sequence (whole entry): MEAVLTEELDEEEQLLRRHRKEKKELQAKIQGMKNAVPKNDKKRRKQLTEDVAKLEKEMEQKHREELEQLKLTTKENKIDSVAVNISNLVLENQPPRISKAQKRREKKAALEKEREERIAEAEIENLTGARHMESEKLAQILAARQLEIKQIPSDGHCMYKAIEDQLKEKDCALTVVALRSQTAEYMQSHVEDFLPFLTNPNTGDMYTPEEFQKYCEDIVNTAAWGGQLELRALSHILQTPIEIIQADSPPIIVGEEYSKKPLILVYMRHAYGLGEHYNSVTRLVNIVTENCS
In short: (§1)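 The table lists average log2 ratios of fragment over vehicle, from an unpaired t-test on global-median-normalised Spectronaut label-free quantities. Proteins with ≥2 unique peptides were used. Samples were HEK293T lysate (495 µg) treated in triplicate with fragment at 200 µM or vehicle for 3 h, then with Biotin-Ahx-Ub-VS (0.5 µM final) for 1 h, with labelled DUBs NeutrAvidin-enriched and run by diaPASEF LC-MS/MS.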

[2] = target: T2, OTUD7B (UniProt Q6GQQ9)
T2 sequence (whole entry): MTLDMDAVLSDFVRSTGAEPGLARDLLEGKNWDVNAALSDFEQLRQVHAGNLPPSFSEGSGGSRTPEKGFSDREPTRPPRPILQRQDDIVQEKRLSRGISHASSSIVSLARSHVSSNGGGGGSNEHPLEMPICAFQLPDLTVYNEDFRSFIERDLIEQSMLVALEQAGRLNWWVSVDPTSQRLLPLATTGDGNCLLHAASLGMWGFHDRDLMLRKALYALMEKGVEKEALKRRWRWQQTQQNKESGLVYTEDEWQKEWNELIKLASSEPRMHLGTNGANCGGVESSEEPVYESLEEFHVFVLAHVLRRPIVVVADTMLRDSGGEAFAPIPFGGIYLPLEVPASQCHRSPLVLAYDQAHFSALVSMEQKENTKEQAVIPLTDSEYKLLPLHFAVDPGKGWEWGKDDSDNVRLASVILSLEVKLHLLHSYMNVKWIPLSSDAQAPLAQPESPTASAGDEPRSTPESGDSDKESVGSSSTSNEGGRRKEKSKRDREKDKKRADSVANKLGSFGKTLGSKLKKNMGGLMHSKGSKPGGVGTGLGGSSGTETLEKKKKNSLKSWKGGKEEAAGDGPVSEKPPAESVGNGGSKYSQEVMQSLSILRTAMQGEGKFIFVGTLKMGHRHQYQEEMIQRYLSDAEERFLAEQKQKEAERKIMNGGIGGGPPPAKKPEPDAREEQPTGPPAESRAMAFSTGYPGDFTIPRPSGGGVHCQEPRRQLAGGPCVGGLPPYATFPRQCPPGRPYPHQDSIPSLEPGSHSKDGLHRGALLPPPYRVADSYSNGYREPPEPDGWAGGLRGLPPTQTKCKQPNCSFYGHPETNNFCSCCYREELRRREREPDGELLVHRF
In short: as §1

[3] = target: PRPF8 (UniProt Q6P2Q9)
In short: as §1

[4] = target: T3, PSMD7 (UniProt P51665)
T3 sequence (whole entry): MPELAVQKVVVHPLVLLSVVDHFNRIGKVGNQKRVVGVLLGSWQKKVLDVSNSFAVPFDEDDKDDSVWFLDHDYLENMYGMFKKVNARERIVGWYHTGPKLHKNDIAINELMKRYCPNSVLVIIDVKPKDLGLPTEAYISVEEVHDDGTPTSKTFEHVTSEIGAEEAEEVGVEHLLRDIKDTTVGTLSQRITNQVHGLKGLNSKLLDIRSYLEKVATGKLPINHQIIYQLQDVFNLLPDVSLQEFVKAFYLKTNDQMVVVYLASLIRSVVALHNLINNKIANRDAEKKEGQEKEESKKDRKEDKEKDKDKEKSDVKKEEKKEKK
In short: as §1

[5] = target: UCHL1 (UniProt P09936)
In short: as §1

[6] = target: T4, UCHL3 (UniProt P15374)
T4 sequence (whole entry): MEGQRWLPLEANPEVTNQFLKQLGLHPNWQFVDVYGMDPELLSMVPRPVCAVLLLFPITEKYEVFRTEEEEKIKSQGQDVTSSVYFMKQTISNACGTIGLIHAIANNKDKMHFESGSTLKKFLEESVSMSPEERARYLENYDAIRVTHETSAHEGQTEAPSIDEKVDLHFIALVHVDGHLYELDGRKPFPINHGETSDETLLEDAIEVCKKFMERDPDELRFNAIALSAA
In short: as §1

[7] = target: T5, UCHL5 (UniProt Q9Y5K5)
T5 sequence (whole entry): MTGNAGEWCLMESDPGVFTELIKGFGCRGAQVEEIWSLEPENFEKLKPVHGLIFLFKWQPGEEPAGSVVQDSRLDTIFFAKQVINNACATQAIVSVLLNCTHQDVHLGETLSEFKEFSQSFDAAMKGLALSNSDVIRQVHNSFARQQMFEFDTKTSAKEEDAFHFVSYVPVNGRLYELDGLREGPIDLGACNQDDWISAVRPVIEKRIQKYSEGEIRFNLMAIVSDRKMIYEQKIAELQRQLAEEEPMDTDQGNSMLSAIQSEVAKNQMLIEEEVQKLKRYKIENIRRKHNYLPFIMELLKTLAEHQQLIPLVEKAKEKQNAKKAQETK
In short: as §1

[8] = target: USP10 (UniProt Q14694)
In short: as §1

[9] = target: T6, USP15 (UniProt Q9Y4E8)
T6 sequence (whole entry): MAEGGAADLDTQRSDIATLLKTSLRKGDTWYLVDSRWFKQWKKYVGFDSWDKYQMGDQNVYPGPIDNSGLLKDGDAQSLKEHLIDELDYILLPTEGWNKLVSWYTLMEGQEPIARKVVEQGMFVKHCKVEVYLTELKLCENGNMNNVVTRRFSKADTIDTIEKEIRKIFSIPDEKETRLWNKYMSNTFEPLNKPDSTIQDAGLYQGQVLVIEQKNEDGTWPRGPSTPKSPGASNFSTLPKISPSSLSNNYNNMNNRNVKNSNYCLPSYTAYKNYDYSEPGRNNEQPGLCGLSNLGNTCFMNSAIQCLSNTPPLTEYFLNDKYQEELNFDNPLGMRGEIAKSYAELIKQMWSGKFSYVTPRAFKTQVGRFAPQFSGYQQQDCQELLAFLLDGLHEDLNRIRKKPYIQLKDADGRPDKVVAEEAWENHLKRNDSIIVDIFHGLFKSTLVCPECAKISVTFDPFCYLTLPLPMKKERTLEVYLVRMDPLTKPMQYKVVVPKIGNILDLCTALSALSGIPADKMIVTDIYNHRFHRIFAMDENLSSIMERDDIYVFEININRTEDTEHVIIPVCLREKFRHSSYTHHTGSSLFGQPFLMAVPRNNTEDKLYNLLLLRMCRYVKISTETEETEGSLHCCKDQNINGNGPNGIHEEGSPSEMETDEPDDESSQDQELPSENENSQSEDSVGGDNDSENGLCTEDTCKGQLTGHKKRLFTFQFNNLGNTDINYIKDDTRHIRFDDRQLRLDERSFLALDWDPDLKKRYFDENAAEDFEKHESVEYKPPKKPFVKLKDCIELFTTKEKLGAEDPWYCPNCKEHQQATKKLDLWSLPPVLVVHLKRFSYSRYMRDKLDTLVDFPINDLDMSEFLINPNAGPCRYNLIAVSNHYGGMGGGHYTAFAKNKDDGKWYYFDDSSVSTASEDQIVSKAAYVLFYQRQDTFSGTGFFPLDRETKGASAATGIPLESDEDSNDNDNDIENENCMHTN
In short: as §1

[10] = target: USP16 (UniProt Q9Y5T5)
In short: as §1

Sequence of UCHL1 (P09936 whole entry, looked up): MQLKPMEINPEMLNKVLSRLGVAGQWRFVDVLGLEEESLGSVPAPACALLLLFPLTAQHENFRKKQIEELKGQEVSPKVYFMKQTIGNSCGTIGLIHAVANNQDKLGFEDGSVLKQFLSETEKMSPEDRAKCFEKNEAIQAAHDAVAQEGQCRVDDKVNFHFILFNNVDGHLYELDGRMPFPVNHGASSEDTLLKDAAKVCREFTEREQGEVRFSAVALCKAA
Sequence of USP16 (Q9Y5T5 whole entry, looked up): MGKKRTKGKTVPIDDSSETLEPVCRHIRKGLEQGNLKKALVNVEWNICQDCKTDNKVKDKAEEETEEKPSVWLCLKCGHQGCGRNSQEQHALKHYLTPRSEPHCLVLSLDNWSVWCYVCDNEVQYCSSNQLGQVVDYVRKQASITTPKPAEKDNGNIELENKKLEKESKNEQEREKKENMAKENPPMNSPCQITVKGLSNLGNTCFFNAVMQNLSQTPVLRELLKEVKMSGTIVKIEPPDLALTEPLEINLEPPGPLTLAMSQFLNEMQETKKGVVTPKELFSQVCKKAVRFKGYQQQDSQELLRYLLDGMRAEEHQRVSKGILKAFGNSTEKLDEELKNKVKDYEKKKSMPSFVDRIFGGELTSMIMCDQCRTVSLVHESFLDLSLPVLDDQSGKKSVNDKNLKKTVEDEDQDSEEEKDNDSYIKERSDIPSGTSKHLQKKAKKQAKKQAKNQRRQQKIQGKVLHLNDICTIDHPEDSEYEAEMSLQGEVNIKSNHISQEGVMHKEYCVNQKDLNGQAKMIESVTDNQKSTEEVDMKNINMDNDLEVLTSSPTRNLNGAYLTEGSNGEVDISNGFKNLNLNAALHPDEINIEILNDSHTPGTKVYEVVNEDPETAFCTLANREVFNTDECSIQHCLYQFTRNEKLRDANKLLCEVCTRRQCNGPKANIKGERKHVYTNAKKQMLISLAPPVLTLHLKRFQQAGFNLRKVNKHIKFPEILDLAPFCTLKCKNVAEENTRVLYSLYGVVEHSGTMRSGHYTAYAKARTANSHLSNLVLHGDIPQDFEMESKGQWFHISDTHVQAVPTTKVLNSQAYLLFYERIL
Sequence of USP10 (Q14694 whole entry): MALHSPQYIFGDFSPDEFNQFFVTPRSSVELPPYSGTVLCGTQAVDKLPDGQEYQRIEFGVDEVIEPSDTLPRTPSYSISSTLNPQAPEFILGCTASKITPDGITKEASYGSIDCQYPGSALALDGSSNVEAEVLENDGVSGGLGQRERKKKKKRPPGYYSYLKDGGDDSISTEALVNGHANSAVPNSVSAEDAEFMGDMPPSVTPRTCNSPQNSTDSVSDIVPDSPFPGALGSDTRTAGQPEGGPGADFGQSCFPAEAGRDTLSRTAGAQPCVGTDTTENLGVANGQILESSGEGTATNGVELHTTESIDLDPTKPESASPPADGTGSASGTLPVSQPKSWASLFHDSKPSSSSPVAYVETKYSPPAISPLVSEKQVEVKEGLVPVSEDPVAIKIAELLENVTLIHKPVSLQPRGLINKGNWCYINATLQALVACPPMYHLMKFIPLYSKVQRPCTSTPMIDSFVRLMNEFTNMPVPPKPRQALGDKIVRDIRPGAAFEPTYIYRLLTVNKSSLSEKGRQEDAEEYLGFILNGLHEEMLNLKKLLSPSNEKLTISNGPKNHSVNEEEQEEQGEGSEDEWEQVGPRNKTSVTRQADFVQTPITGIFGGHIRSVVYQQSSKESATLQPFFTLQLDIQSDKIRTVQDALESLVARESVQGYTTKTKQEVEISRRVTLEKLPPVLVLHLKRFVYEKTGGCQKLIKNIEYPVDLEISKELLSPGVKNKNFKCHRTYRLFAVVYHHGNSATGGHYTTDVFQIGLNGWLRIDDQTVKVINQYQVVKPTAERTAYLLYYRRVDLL

O=C(CCl)N1CCN2C(=O)CCC2C1 (stereo not given)
log2 ratio of Biotin-Ahx-Ub-VS probe labelling [1]: -0.158
log2 ratio of Biotin-Ahx-Ub-VS probe labelling [2]: -0.49
log2 ratio of Biotin-Ahx-Ub-VS probe labelling [3]: -0.164
log2 ratio of Biotin-Ahx-Ub-VS probe labelling [4]: -0.288
log2 ratio of Biotin-Ahx-Ub-VS probe labelling [5]: -1.64 (active)
log2 ratio of Biotin-Ahx-Ub-VS probe labelling [6]: 0.118
log2 ratio of Biotin-Ahx-Ub-VS probe labelling [7]: -0.0709
log2 ratio of Biotin-Ahx-Ub-VS probe labelling [8]: -0.195
log2 ratio of Biotin-Ahx-Ub-VS probe labelling [9]: -0.15
log2 ratio of Biotin-Ahx-Ub-VS probe labelling [10]: 0.00152
